This note sets out measurements from PubChem BioAssay AID686978 (National Center for Advancing Translational Sciences (NCATS), 2013).

About 64,000 (15%) of roughly 420,000 compounds were called active. Roughly 27% stayed inconclusive and do not appear here. These entries were drawn from the full list. A number with no mark means an inactive call. The call rests on the fitted dose curve; in most records, active means well fitted inhibition curve with a large enough effect; inconclusive means small, poorly fitted or top-dose-only effect; inactive means flat fitted curve, though single readings scatter.
On the % scale 0 is the no-effect control and ±100 the full control effect; potency means the concentration at half of the fitted maximal effect.

This test can be described thus: qHTS for Inhibitors of human tyrosyl-DNA phosphodiesterase 1 (TDP1): qHTS in cells in absence of CPT. Further: nearly all actives have a fitted effect of over 55% in size. The following applies: DT40 Tdp1-/- hTDP1 cells, no CPT, ATP luminescence, 48 h; activity change, negative = growth inhibition: at 46.2 µM (top of the series). From the text:
Human tyrosyl-DNA phosphodiesterase 1 (TDP1) is a novel repair gene, and we propose to use it as a new target for anticancer drug development. TDP1 is not an essential protein, but under treatment with topoisomerase I poison (camptothecin: CPT), TDP1 works as a critical factor for cell survival. To directly identify novel TDP1 inhibitors active in a cellular environment, we have knocked-out the Tdp1 gene in chicken DT40 cells (Tdp1-/-) and generated a complemented counterpart cells that contains a stable transfection of the human TDP1 gene (Tdp1-/-;hTDP1 cells). For the primary screen, Tdp1-/-;hTDP1 cells will be exposed to small molecules in the presence or absence of CPT, and their growth kinetics will be evaluated after 48 hours by measuring ATP activity. […] The hit compounds will then be evaluated in the presence or absence of CPT using Tdp1-/- cells. […] In tertiary assays, biochemical gel-based assays will be used to assess whether the hit compounds specifically target TDP1.
To this end, we have screened this cell line against the MLSMR in two primary screens. In one screen we add CPT and in the other we screen in the absence of CPT; this AID represents the screen where CPT was absent.
NIH Chemical Genomics Center [NCGC]
NIH Molecular Libraries Probe Centers Network [MLPCN]
Assay Submitter (PI): Yves Pommier, NCI
DT40-hTDP1 cells without 20 nM Camptothecin (add 20 microL of DMSO in 1 L of cell culture medium) were dispensed at 400 cells/5microL/well in tissue culture treated 1536-well white wall/solid bottom assay plates (Greiner Bio-One North America, NC, U.S.A.) using a Multidrop Combi 8 channel dispenser (Thermo Fisher, Waltham, MA, USA). 23 nL compounds and controls were transferred using the pin tool (Kalypsys, San Diego, CA, USA) to the assay plates. The assay plates were then incubated at 37 masculineC for a minimum 48 hr. Three microL of Cell Titer Glo solution was added to the plates and incubated at RT in dark for 30 min. Luminescence was read using ViewLux (Perkin Elmer) with 1 sec exposure slow speed, high gain and 2x binning.
Background: qHTS replaces the single test concentration by a dilution series.
For the compound `O=C(c1ccc(F)cc1)n1cc(C(=S)N2CCOCC2)c2ccccc21`, the Potency was 11.6 µM (active). Take `CN(CCc1cnn(C)c1)Cc1cn(C)nc1-c1ccccc1F`: the “activity change, negative = growth inhibition” value is -2.86%. Still for that read-out and setting: for `CN(c1ccccc1)S(=O)(=O)c1ccc(C(=O)NCc2cccnc2)cc1` the value was -40.5%; for `O=C(NCc1cccnc1)c1nc(-c2cccs2)no1`, -5.14%; for `O=C(CN1C(=O)NC2(CCCC2)C1=O)NCC1CCCO1` (configuration not stated), 5.83%. As for `COc1ccc(NC(=O)CC2SC(N3CCCCC3)=NC2=O)cc1OC` (configuration not stated), the “activity change, negative = growth inhibition” value was 3.8%.

Regarding `Cc1ccc(NC(=O)CCCNC(=O)c2ccc(Cl)cc2)cc1S(=O)(=O)N1CCOCC1`, the “activity change, negative = growth inhibition” value was -18.1%.

In the case of `CCOC(=O)c1c(-c2ccc(C)cc2)csc1/N=C(\C)C1=C(O)c2ccccc2C1=O`, the Potency is 18.4 µM (active). `CCCN(c1ccc(C)cc1)c1nc(=O)c2cccnc2s1`: the Potency was 18.4 µM (active).

As to `Cc1cc(=O)c2cc(C(=O)Nc3cccc(C)c3C)ccc2[nH]1`, the “activity change, negative = growth inhibition” value was -15.6%. Still for that read-out and setting: for `COc1ccc(Cn2ccn(CC(=O)Nc3cc(C)ccc3C)c(=O)c2=O)cc1` the value was 25%; for `CCNC(=O)CC1C(=O)N(c2ccc(F)cc2)C(=O)N1Cc1ccc(C)cc1` (configuration not stated), 2.75%; for `O=C(NCc1ccccc1)C1CCN(C(=O)Cc2ccccc2)CC1`, -10.3%. On the same count and under the same terms, the figure for `CC(=O)c1cccc(NC(=O)N2CCCC2C(=O)NCCC(C)C)c1` (configuration not stated) is -8.59%; for `O=C(O)c1ccc([N+](=O)[O-])cc1Sc1ccsc1` it is -9.07%; for `C=CCc1ccc(OCC(O)CN2CCN(Cc3ccccc3)CC2)c(OC)c1` (configuration not stated) it is -1.24%. In the case of `Oc1cc2c(cc1O)CN(C(=S)NCCc1ccc(Cl)cc1)CCC2`, the Potency is 8.91 µM (active). Still for that read-out and setting: the figure for `Cc1ccc(-c2cccc([C@H]3[C@@H]4C=CC[C@@H](C)[C@@H]4C(=O)N3Cc3ccccc3)c2)cc1` is 20.6 µM (active).

As for `CS(=O)(=O)c1cccc(-c2ccc3nncn3c2)c1`, the Potency result is “inactive”. As for `Cc1ccc(-c2ccc(CCC(=O)O)n2-c2ccc(C(N)=O)cc2)cc1`, the “activity change, negative = growth inhibition” value was -15.2%. On the same count and under the same terms, for `O=C1[C@@H]2C(c3cccnc3)=NO[C@@H]2C(=O)N1c1ccc(Cl)cc1Cl` the value was -44.3%; for `Cn1c(SCC(=O)C(C)(C)C)nnc1-c1ccccn1`, 27.4%; for `O=C(/C=C/c1c(Cl)cccc1Cl)NCc1ccccc1`, 0.863%.

Turning to `COc1ccccc1/C=C/C=N/NC(=O)CN1CCN(Cc2ccccc2)CC1`, the “activity change, negative = growth inhibition” value is -25.1%. With `CC(=O)c1ccc(OCC(O)CN2CCN(S(=O)(=O)c3cccc(Br)c3)CC2)cc1` (configuration not stated), the “activity change, negative = growth inhibition” value was -22.2%.

With `COc1ccccc1Nc1ncnc2c1oc1ccccc12`, the Potency is 11.6 µM (active). With `COc1ccc(CNC(=O)COC(=O)c2sccc2C)cc1OC`, the “activity change, negative = growth inhibition” value was -4.33%. On the same count and under the same terms, the figure for `CCOc1ccccc1Nc1ccc2nonc2c1[N+](=O)[O-]` is -8.37%. On to `Cc1c(NC(=O)Nc2ccc(F)c(Cl)c2)c(=O)n(-c2ccccc2)n1C`, for which the “activity change, negative = growth inhibition” value was -1.88%. The same measure, in the same setting: for `COc1ccccc1C(=O)NCc1nnc(SC(C)C(=O)Nc2nccs2)n1C` (configuration not stated) the value was 21.3%; for `O=C(c1csnn1)N1CCC2(CC1)CN(c1ncccn1)C2`, -14.4%; for `COc1ccc(S(=O)(=O)N2CCN(C(=O)c3cc(C)oc3C)CC2)cc1`, -7.03%.

As to `CCCC12CN3CC(C)(CN(C1)C3c1ccccc1Cl)C2=O` (configuration not stated), the “activity change, negative = growth inhibition” value is -2.7%. Still for that read-out and setting: for `COc1ccc(C(=O)CSc2n[nH]c(N)n2)cc1` the value was -16%; for `CCOc1ncccc1C(=O)Nc1ccc(S(=O)(=O)Nc2nc(C)cc(C)n2)cc1`, -3.56%. The same measure, in the same setting: the figure for `Cc1ccc(SCC2=NNC(=O)C2)cc1` is -8.57%; for `CCc1nnc(NC(=O)CSc2nc(SC)ns2)s1` it is -24.6%. For the compound `CC(C)(C)NC(=O)COC(=O)c1cc(Cl)ccc1[N+](=O)[O-]`, the “activity change, negative = growth inhibition” value was -16.1%. On to `CN1CCN(/N=C/c2ccc(C#N)cc2)CC1`, for which the “activity change, negative = growth inhibition” value is -20.6%. Turning to `CC(NC(=O)C1CCC(CNc2c(N3CCOCC3)c(=O)c2=O)CC1)c1ccccc1` (configuration not stated), the “activity change, negative = growth inhibition” value was -4.93%.

Consider `CC1(OC(=O)C2CCCC2)C(=O)C=C2C=C(c3ccc(C#N)cc3)OC=C2C1=O` (configuration not stated), for which the “activity change, negative = growth inhibition” value was 1.66%. Consider `CCOC(=O)N1CCN(C(=O)c2cc3c(ccc4ccccc43)oc2=O)CC1`, for which the “activity change, negative = growth inhibition” value was -24.1%. Turning to `CC(C)CN(CC(C)C)CC(O)CN(c1ccccc1)S(=O)(=O)c1ccccc1[N+](=O)[O-]` (configuration not stated), the Potency is 23.1 µM (active).

`CCCCSc1[nH]c(=O)c(C(=O)OCC)cc1C#N`: the “activity change, negative = growth inhibition” value is -13.7%.

In the case of `Cc1ccsc1-c1cc(C(=O)O)c2c(ccc3ccccc32)n1`, the “activity change, negative = growth inhibition” value is 5.58%.

Consider `Cc1csc[n+]1CCC1CCCCC1`, for which the Potency was 10 µM (active). Consider `O=C(Cc1ccccc1)NCC1OCCc2ccccc21` (configuration not stated), for which the “activity change, negative = growth inhibition” value was -8.35%.

Take `Oc1cccc2ccc(/C=C/c3ccc(Br)s3)nc12`: the Potency is 0.082 µM (active). With `NC(=O)NC(=O)C(OC(=O)CCNS(=O)(=O)c1ccccc1)c1ccccc1` (configuration not stated), the “activity change, negative = growth inhibition” value was 2.11%. For the compound `O=C(NCCN1CCOCC1)c1ccc2c(c1)ncn2C1CCCC1`, the “activity change, negative = growth inhibition” value is 3.13%. Consider `CCCCCCSc1nsc(N)n1`, for which the “activity change, negative = growth inhibition” value is -28%.

Consider `CC(C)C(=O)NC(NC(=S)NC1CCS(=O)(=O)C1)C(Cl)(Cl)Cl` (configuration not stated), for which the “activity change, negative = growth inhibition” value is -0.69%.
